Data published in PubChem BioAssay AID1159580 (chemical genetic matrix, 2015).
“And” between values parts separate entries of the source, which are not always exact repeats. Equal values may be shown once. The whole screen tested about 5,500 compounds, of which about 2,000 (36%) were called active. Another 18% or so got no clear call; they are omitted. Rule as the data show it: active = normalized growth mostly below about 0.91 (no sharp cut-off); inconclusive = no clear call, values can overlap the other calls; inactive = mostly above about 0.92. The list shows a part of the results.

Assay: chemical genetic growth profiling, strain panel (AID 1159580);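 also: tested at 20 µM; growth read once vehicle control cultures reached saturation at 30 °C; 1 = growth at the plate median or of vehicle wells; lower values mean less growth of the strain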
Conditions: S. cerevisiae deletion strains, growth OD
[1] = locus YGR078C, strain PAC10, stronger effect = lower value
[2] = locus YJR075W, strain HOC1, stronger effect = lower value
[3] = locus YMR263W, strain SAP30, stronger effect = lower value
[4] = locus YMR307W, strain GAS1, stronger effect = lower value
[5] = locus YNL153C, strain GIM3, stronger effect = lower value
[6] = locus YNL322C, strain KRE1, stronger effect = lower value
[7] = locus YPL055C, strain LGE1, stronger effect = lower value
[8] = locus YPL241C, strain CIN2, stronger effect = lower value

Measured: normalized growth

NCC(O)c1ccc(O)c(O)c1 (stereo not given)
inactive: locus YAL040C, strain CLN3, stronger effect = lower value 1.01 and 1.02 | locus YCL061C, strain MRC1 (second series), stronger effect = lower value 0.998 | locus YDR363W, strain ESC2, stronger effect = lower value 0.991 | locus YER002W, strain NOP16, stronger effect = lower value 1.02 and 0.999 | [1] 1 | [2] 1.02 | [3] 1.01 | [4] 1.02 | [5] 1.01 | locus YNL175C, strain NOP13, stronger effect = lower value 0.999 and 1.01 | locus YNL197C, strain WHI3, stronger effect = lower value 0.995 and 1.01 | locus YNL224C, strain SQS1, stronger effect = lower value 0.987 and 0.982 | [6] 0.997 and 1.02 | locus YOR083W, strain WHI5 (second series), stronger effect = lower value 0.98 and 0.991 | [7] 1 | [8] 1.01

C[n+]1cccc(C(=O)[O-])c1
inactive: locus YAL013W, strain DEP1, stronger effect = lower value 1.01 | locus YAL021C, strain ccr4, stronger effect = lower value 1.02 | locus YAL026C, strain drs2, stronger effect = lower value 0.972 | locus YAL030W, strain snc1, stronger effect = lower value 0.982 | locus YBL061C, strain skt5, stronger effect = lower value 0.975 | locus YBR009C, strain hhf1, stronger effect = lower value 0.99 | locus YBR021W, strain FUR4, stronger effect = lower value 1 | locus YBR023C, strain chs3, stronger effect = lower value 0.963 | locus YBR171W, strain sec66, stronger effect = lower value 0.958 | locus YBR229C, strain ROT2, stronger effect = lower value 1.01 | locus YBR231C, strain swc5, stronger effect = lower value 0.97 | locus YBR279W, strain paf1, stronger effect = lower value 0.972 | locus YCL011C, strain gbp2, stronger effect = lower value 0.97 | locus YCL016C, strain dcc1, stronger effect = lower value 0.998 | locus YCL029C, strain bik1, stronger effect = lower value 0.993 | locus YCL069W, strain vba3, stronger effect = lower value 0.941 | locus YCR088W, strain abp1, stronger effect = lower value 0.963 | locus YDL005C, strain med2, stronger effect = lower value 0.952 | locus YDL035C, strain GPR1, stronger effect = lower value 1.03 | locus YDL040C, strain nat1, stronger effect = lower value 0.981 | locus YDL074C, strain BRE1, stronger effect = lower value 1.03 | locus YDL101C, strain DUN1, stronger effect = lower value 1.03 | locus YDL134C, strain PPH21, stronger effect = lower value 1.07 | locus YDL185W, strain tfp1, stronger effect = lower value 0.999 | locus YDL192W, strain arf1, stronger effect = lower value 1.01 | locus YDR001C, strain nth1, stronger effect = lower value 0.965 | locus YDR069C, strain doa4, stronger effect = lower value 0.958 | locus YDR101C, strain arx1, stronger effect = lower value 0.995 | locus YDR137W, strain rgp1, stronger effect = lower value 0.974 | locus YDR150W, strain NUM1, stronger effect = lower value 1.01 | locus YDR159W, strain sac3, stronger effect = lower value 0.97 | locus YDR162C, strain NBP2, stronger effect = lower value 1.07 | locus YDR195W, strain ref2 0.91 | locus YDR297W, strain sur2, stronger effect = lower value 0.975 | locus YDR318W, strain mcm21, stronger effect = lower value 0.994 | locus YDR334W, strain swr1, stronger effect = lower value 0.965 | locus YDR335W, strain msn5, stronger effect = lower value 0.952 | locus YDR388W, stronger effect = lower value 0.996 | locus YDR392W, strain spt3, stronger effect = lower value 0.987 | locus YDR502C, strain sam2, stronger effect = lower value 1 | locus YEL003W, strain gim4, stronger effect = lower value 0.964 | locus YEL037C, strain rad23, stronger effect = lower value 0.964 | locus YEL061C, strain CIN8 (second series), stronger effect = lower value 0.923 | locus YEL061C, strain CIN8, stronger effect = lower value 1.01 | locus YER015W, strain faa2, stronger effect = lower value 0.983 | locus YER016W, strain bim1, stronger effect = lower value 0.967 | locus YER110C, stronger effect = lower value 0.995 | locus YER111C, strain swi4, stronger effect = lower value 0.942 | locus YER155C, strain BEM2 (second series), stronger effect = lower value 0.992 | locus YER155C, strain BEM2, stronger effect = lower value 0.999 | locus YER167W, strain BCK2, stronger effect = lower value 1.02 | locus YFR010W, strain ubp6, stronger effect = lower value 0.943 | locus YGL078C, strain dbp3, stronger effect = lower value 0.997 | locus YGL086W, strain mad1, stronger effect = lower value 1 | locus YGL167C, strain pmr1, stronger effect = lower value 0.984 | locus YGL173C, strain kem1, stronger effect = lower value 0.986 | locus YGL227W, strain vid30, stronger effect = lower value 0.957 | locus YGL240W, strain doc1, stronger effect = lower value 0.972 | locus YGL248W, strain PDE1, stronger effect = lower value 1.02 | locus YGL253W, strain hxk2, stronger effect = lower value 0.955 | [1] 1.04 | locus YGR135W, strain pre9, stronger effect = lower value 1 | locus YGR229C, strain SMI1, stronger effect = lower value 1.04 | locus YGR252W, strain gcn5, stronger effect = lower value 0.966 | locus YHR013C, strain ard1, stronger effect = lower value 0.981 | locus YHR027C, strain rpn1, stronger effect = lower value 0.992 | locus YHR030C, strain SLT2, stronger effect = lower value 1.01 and 1.03 | locus YHR079C, strain IRE1 (second series), stronger effect = lower value 1.01 | locus YHR079C, strain IRE1, stronger effect = lower value 1.02 | locus YHR094C, strain hxt1, stronger effect = lower value 0.983 | locus YHR129C, strain ARP1, stronger effect = lower value 1.02 | locus YHR142W, strain chs7, stronger effect = lower value 0.955 | locus YHR200W, strain rpn10, stronger effect = lower value 1.01 | locus YIL066C, strain RNR3, stronger effect = lower value 1.05 | locus YIL073C, strain SPO22, stronger effect = lower value 1.02 | locus YIL125W, strain kgd1, stronger effect = lower value 0.984 | locus YIR030C, strain dcg1, stronger effect = lower value 1.01 | locus YJL092W, strain hpr5, stronger effect = lower value 0.937 | locus YJL095W, strain BCK1 (second series), stronger effect = lower value 0.971 | locus YJL095W, strain BCK1, stronger effect = lower value 1.07 and 1.01 | locus YJL115W, strain asf1, stronger effect = lower value 0.956 | locus YJL129C, strain trk1, stronger effect = lower value 0.936 | locus YJL134W, strain LCB3, stronger effect = lower value 1.01 | locus YJL154C, strain vps35, stronger effect = lower value 0.948 | locus YJL164C, strain tpk1, stronger effect = lower value 0.985 | locus YJL166W, strain qcr8, stronger effect = lower value 0.961 | locus YJL168C, strain set2, stronger effect = lower value 0.999 | locus YJL187C, strain SWE1 (second series), stronger effect = lower value 1.03 | locus YJL187C, strain SWE1, stronger effect = lower value 0.97 | locus YJR043C, strain POL32, stronger effect = lower value 1.04 | locus YJR066W, strain TOR1, stronger effect = lower value 0.975 | [2] 1.03 | locus YKL009W, strain mrt4, stronger effect = lower value 1 | locus YKL068W, stronger effect = lower value 1.01 | locus YKL085W, strain MDH1 (second series), stronger effect = lower value 1.01 | locus YKL085W, strain MDH1, stronger effect = lower value 1.01 | locus YKL160W, strain elf1, stronger effect = lower value 0.996 | locus YKR001C, strain vps1, stronger effect = lower value 0.987 | locus YKR026C, strain gcn3, stronger effect = lower value 0.952 | locus YKR091W, strain srl3, stronger effect = lower value 0.966 | locus YLL001W, strain dnm1, stronger effect = lower value 0.97 | locus YLL026W, stronger effect = lower value 0.989 | locus YLL041C, strain sdh2, stronger effect = lower value 0.963 | locus YLR027C, strain aat2, stronger effect = lower value 0.983 | locus YLR039C, strain RIC1, stronger effect = lower value 1.12 | locus YLR058C, strain SHM2, stronger effect = lower value 1.02 | locus YLR102C, strain apc9, stronger effect = lower value 0.997 | locus YLR113W, strain HOG1, stronger effect = lower value 1.04 | locus YLR221C, strain rsa3, stronger effect = lower value 0.972 | locus YLR258W, strain gsy2, stronger effect = lower value 0.971 | locus YLR262C, strain YPT6 (second series), stronger effect = lower value 0.947 | locus YLR262C, strain YPT6, stronger effect = lower value 1.12 | locus YLR268W, strain sec22, stronger effect = lower value 1.02 | locus YLR320W, strain mms22, stronger effect = lower value 0.975 | locus YLR330W, strain CHS5, stronger effect = lower value 1.02 | locus YLR342W, strain FKS1 (second series), stronger effect = lower value 1.04 | locus YLR342W, strain FKS1, stronger effect = lower value 0.948 | locus YLR357W, strain rsc2, stronger effect = lower value 0.917 | locus YLR370C, strain arc18, stronger effect = lower value 0.972 | locus YLR371W, strain rom2, stronger effect = lower value 0.994 | locus YLR384C, strain iki3, stronger effect = lower value 0.961 | locus YLR418C, strain cdc73, stronger effect = lower value 1.02 | locus YML016C, strain PPZ1, stronger effect = lower value 1.02 | locus YML032C, strain rad52, stronger effect = lower value 1.01 | locus YML120C, strain ndi1, stronger effect = lower value 0.968 | locus YML124C, strain tub3, stronger effect = lower value 0.994 | locus YMR058W, strain fet3, stronger effect = lower value 0.986 | locus YMR078C, strain ctf18, stronger effect = lower value 0.998 | locus YMR125W, strain sto1, stronger effect = lower value 0.939 | locus YMR129W, stronger effect = lower value 0.975 | locus YMR205C, strain PFK2, stronger effect = lower value 0.974 | locus YMR223W, strain ubp8, stronger effect = lower value 1 | locus YMR231W, strain pep5, stronger effect = lower value 0.975 | [3] 1.03 | [4] 1.02 | locus YNL067W, strain RPL9B, stronger effect = lower value 1.03 | locus YNL071W, strain lat1, stronger effect = lower value 0.961 | [5] 1.04 | locus YNL183C, strain NPR1, stronger effect = lower value 0.981 | locus YNL209W, strain ssb2, stronger effect = lower value 0.975 | locus YNL233W, strain BNI4, stronger effect = lower value 1.03 | locus YNL248C, strain rpa49, stronger effect = lower value 0.937 | locus YNL250W, strain rad50, stronger effect = lower value 0.999 | locus YNL271C, strain bni1, stronger effect = lower value 1 | locus YNL298W, strain CLA4, stronger effect = lower value 1.02 | locus YNL307C, strain MCK1, stronger effect = lower value 1 | locus YNL322C, strain KRE1 (second series), stronger effect = lower value 0.948 | [6] 1 | locus YNR049C, strain mso1, stronger effect = lower value 0.962 | locus YNR052C, strain pop2, stronger effect = lower value 1 | locus YOL012C, strain htz1 1.15 | locus YOL147C, strain pex11, stronger effect = lower value 0.996 | locus YOR001W, strain rrp6, stronger effect = lower value 0.933 | locus YOR061W, strain CKA2, stronger effect = lower value 1.02 | locus YOR069W, strain VPS5, stronger effect = lower value 1.01 | locus YOR070C, strain gyp1, stronger effect = lower value 0.987 | locus YOR080W, strain dia2, stronger effect = lower value 0.978 | locus YOR083W, strain WHI5, stronger effect = lower value 0.992 | locus YOR106W, strain vam3, stronger effect = lower value 0.977 | locus YOR136W, strain idh2, stronger effect = lower value 1 | locus YOR144C, strain elg1, stronger effect = lower value 0.989 | locus YOR184W, strain ser1, stronger effect = lower value 1.02 | locus YOR231W, strain MKK1, stronger effect = lower value 1.04 | locus YOR265W, strain rbl2, stronger effect = lower value 0.98 | locus YOR270C, strain vph1, stronger effect = lower value 0.931 | locus YOR290C, strain snf2, stronger effect = lower value 1.01 | locus YOR316C, strain cot1, stronger effect = lower value 1.01 | locus YPL051W, strain arl3, stronger effect = lower value 0.999 | [7] 1.02 | locus YPL078C, strain atp4, stronger effect = lower value 0.963 | locus YPL106C, strain sse1, stronger effect = lower value 0.932 | locus YPL240C, strain hsp82, stronger effect = lower value 0.963 | [8] 1 | locus YPL256C, strain CLN2, stronger effect = lower value 1.02 | locus YPR119W, strain clb2, stronger effect = lower value 1.02 | locus YPR141C, strain kar3, stronger effect = lower value 1.01 | locus YPR163C, strain tif3, stronger effect = lower value 0.997 | locus YPR167C, strain met16, stronger effect = lower value 1.01 | strain wtn01, stronger effect = lower value 1.01
